Inconclusive results are not listed. Activity calls are given as the source filed them. Unless noted, calls come from the whole dose curve; as a rule, active = well fitted curve in the direction sought with a large enough effect in the repeat runs; inconclusive = weak or mixed curves; inactive = no such curve, though single readings can be large; an effect the other way counts as inactive or inconclusive.
What was measured:
[1] = qHTS assay for small molecule agonists of the p53 signaling pathway (AID 651631; calls by dose curve; note: nearly all actives have a fitted effect of over 15% in size)
Summary of the method: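 Read-out is beta-lactamase FRET fluorescence measured 2 h after substrate addition at room temperature, in HCT-116 cells with a p53 response element-driven reporter exposed to compounds for 16 h at 37 °C.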

[2] = qHTS assay for small molecules that induce genotoxicity in human embryonic kidney cells expressing luciferase-tagged ATAD5 (AID 651632); note: nearly all actives have a fitted effect of over 15% in size
Summary of the method: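 Luminescent reporter readout, HEK293T ATAD5-luc line: 16 hr drug exposure (37C, 5% CO2) followed by Amplite, 30 min RT.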

[3] = qHTS assay for small molecule agonists of the p53 signaling pathway - cell viability (AID 651633; calls by dose curve;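 note: p53RE-bla HCT reporter cells with a stable beta-lactamase p53 reporter; series mostly up to about 83 µM; nearly all actives have a fitted effect of over 30% in size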)
Summary of the method: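 p53RE-bla cells were treated with compound for 16 hours at 37 C. Cytotoxicity was then measured as CellTiter-Glo luminescence after 30 min at room temperature.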

[4] = qHTS assay to test for compound auto fluorescence at 590 nm (red) in HepG2 cells (AID 720674)
Summary of the method: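 Fluorescence at 590 nm emission following 540 nm excitation was recorded from HepG2 wells one hour after compound transfer, with DMSO-only wells as vehicle and Rose Bengal sodium equivalency as the scale.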

[5] = qHTS assay to test for compound auto fluorescence at 535 nm (green) in HepG2 cells (AID 720675)
[6] = qHTS assay to test for compound auto fluorescence at 460 nm (blue) in HEK293 cells (AID 720678)
Summary of the method: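 HEK293 cells (2,000/well, medium with 10% dialyzed FBS) attached 4-5 hr, then exposed to compound overnight at 37C, 5% CO2. Blue fluorescence read at 405/460 nm, with triamterene as reference fluorophore.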

[7] = qHTS assay to test for compound auto fluorescence at 590 nm (red) in HEK293 cells (AID 720679)
Summary of the method: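 HEK293 cells (2,000/well, 10% dialyzed FBS) attached 4-5 hr, then dosed with compound or DMSO and incubated overnight at 37C, 5% CO2. Red fluorescence read at 540/590 nm, Rose Bengal sodium as reference fluorophore.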

[8] = qHTS assay to test for compound auto fluorescence at 535 nm (green) in HEK293 cells (AID 720680)
[9] = qHTS assay to test for compound auto fluorescence at 460 nm (blue) in HEK293 cell free culture (AID 720681)
Summary of the method: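 Compounds were added to cell-free DMEM with 10% FBS and fluorescence read directly. The blue channel used 405 nm excitation and 460 nm emission, with triamterene as the reference fluorophore.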

[10] = qHTS assay to test for compound auto fluorescence at 535 nm (green) in HEK293 cell free culture (AID 720682)
Summary of the method: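 Fluorescein serves as the green reference fluorophore; each compound's intrinsic emission at 535 nm (excitation 485 nm) is reported as an equivalent amount of that dye, measured in serum-containing DMEM without cells.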

[11] = qHTS assay to test for compound auto fluorescence at 590 nm (red) in HEK293 cell free culture (AID 720683)
Summary of the method: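 Cell-free wells of DMEM with 10% FBS received compound, and intrinsic fluorescence was read at excitation/emission 540/590 nm. Values expressed as equivalence to Rose Bengal sodium.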

[12] = qHTS assay to test for compound auto fluorescence at 590 nm (red) in HepG2 cell free culture (AID 720684)
Summary of the method: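 Compound was pinned into wells holding MEM with 10% FBS and no cells, and red fluorescence was read at Ex/Em 540/590 nm. Signal is expressed as auto fluorescence equivalency relative to Rose Bengal sodium.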

[13] = qHTS assay to test for compound auto fluorescence at 460 nm (blue) in HepG2 cell free culture (AID 720685)
Summary of the method: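 Compound (23 nL) or DMSO pinned into cell-free MEM with 10% FBS; blue fluorescence read at 405/460 nm excitation/emission, expressed as auto-fluorescence equivalency to triamterene.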

[14] = qHTS assay to test for compound auto fluorescence at 535 nm (green) in HepG2 cell free culture (AID 720686)
[15] = qHTS assay to test for compound auto fluorescence at 460 nm (blue) in HepG2 cells (AID 720687)
Summary of the method: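 HepG2 cells in MEM with 10% FBS, attached overnight at 37 C, were exposed to compound or DMSO for 1 hr at 37 C, 5% CO2. Blue fluorescence was read at 405/460 nm, with triamterene as reference fluorophore.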

[16] = target: Glucocorticoid receptor (Homo sapiens) (UniProt P04150); assay: qHTS assay to identify small molecule agonists of the glucocorticoid receptor (GR) signaling pathway (AID 720691; active = well fitted activation curve with a large enough effect in the signal ratio in the repeat runs, not every such curve was filed as active; the % refers to the signal ratio)
Summary of the method: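 qHTS in GR-bla HeLa cells: 4 h settling at 37 C/5% CO2, 18 h compound incubation at 37 C, 2 h LiveBLAzer B/G FRET substrate at room temperature, fluorescence intensity measured.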

[17] = qHTS assay for small molecule disruptors of the mitochondrial membrane potential - cell viability (AID 720634; calls by dose curve;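 note: human HepG2 liver cancer cells; series mostly up to about 83 µM; nearly all actives have a fitted effect of over 20% in size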)
Summary of the method: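 HepG2, 1 hr compound, 37 C. ATP luminescence via CellTiter-Glo, 30 min RT, same well as m-MPI.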

[18] = qHTS assay for small molecule disruptors of the mitochondrial membrane potential (AID 720635)
Summary of the method: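 HepG2 cells exposed to compound 1 hr at 37C, then Mito-MPS dye 30 min. Ratio read of aggregate (540/590 nm) versus monomer (490/535 nm) fluorescence.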

[19] = qHTS assay for small molecules that induce genotoxicity in human embryonic kidney cells expressing luciferase-tagged ATAD5 - cell viability (AID 651634; calls by dose curve; note: nearly all actives have a fitted effect of over 25% in size)
Summary of the method: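 Viability read: CellTiter-Fluor fluorescence, 30 min at 37C. Cells: HEK293T, luciferase-tagged ATAD5. Exposure: 15.5 hr, 37C, 5% CO2, compound or DMSO vehicle.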

[20] = target: Glucocorticoid receptor (Homo sapiens) (UniProt P04150); assay: qHTS assay to identify small molecule antagonists of the glucocorticoid receptor (GR) signaling pathway (AID 720692; active = well fitted inhibition curve with a large enough effect in the signal ratio in the repeat runs, not every such curve was filed as active; the % refers to the signal ratio)
Summary of the method: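 Inhibition of glucocorticoid signalling is measured in HeLa cells with a GRE-controlled beta-lactamase reporter; cells are co-treated with compound and 5 nM dexamethasone (final) for 18 h before FRET substrate readout.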
% is set by controls: 0 for no effect and ±100 for the full control effect.

Chain of Glucocorticoid receptor (Homo sapiens) (P04150 whole entry, looked up): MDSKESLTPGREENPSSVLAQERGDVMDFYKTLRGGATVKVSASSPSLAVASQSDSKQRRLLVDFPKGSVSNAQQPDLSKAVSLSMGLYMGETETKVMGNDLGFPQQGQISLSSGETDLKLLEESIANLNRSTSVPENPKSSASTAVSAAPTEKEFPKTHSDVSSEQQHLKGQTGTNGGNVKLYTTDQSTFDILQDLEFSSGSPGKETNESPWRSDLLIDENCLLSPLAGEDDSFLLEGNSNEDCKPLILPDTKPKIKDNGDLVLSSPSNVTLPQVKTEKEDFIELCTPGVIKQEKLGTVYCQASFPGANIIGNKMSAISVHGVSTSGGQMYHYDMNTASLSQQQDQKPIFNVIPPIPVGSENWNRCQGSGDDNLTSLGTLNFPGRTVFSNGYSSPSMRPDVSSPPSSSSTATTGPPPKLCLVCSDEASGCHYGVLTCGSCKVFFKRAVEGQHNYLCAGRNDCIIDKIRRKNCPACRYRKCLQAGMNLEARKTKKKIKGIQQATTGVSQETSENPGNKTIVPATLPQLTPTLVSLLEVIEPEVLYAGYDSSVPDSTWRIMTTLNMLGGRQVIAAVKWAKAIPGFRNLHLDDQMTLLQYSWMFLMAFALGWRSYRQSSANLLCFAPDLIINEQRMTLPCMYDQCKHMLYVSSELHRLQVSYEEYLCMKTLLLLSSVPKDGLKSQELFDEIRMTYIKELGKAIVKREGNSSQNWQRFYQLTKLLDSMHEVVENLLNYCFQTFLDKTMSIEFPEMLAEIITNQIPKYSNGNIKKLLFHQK

O=C1OCCO1
inactive: outcome [1] | outcome [2] | outcome [3] | outcome [4] | outcome [5] | outcome [6] | outcome [7] | outcome [8] | outcome [9] | outcome [10] | outcome [11] | outcome [12] | outcome [13] | outcome [14] | outcome [15] | Potency [16]

CCOC(=O)CC1(C)OCC(C)O1 (stereo not drawn)
inactive: outcome [1] | outcome [2] | outcome [3] | outcome [17] | Potency [18] | outcome [4] | outcome [5] | outcome [6] | outcome [7] | outcome [8] | outcome [10] | outcome [11] | outcome [12] | outcome [13] | outcome [14] | outcome [15]

C=C(C)c1cccc(C(C)(C)N=C=O)c1
inactive: outcome [1] | outcome [2] | outcome [3] | Potency [19] | outcome [17] | outcome [4] | outcome [5] | outcome [6] | outcome [8] | outcome [10] | outcome [11] | outcome [12] | outcome [13] | outcome [14] | outcome [15] | Potency [16]

CC(=O)CC(=O)Nc1ccc(C)cc1C
inactive: outcome [1] | outcome [2] | outcome [3] | Potency [19] | outcome [17] | outcome [4] | outcome [5] | outcome [6] | outcome [7] | outcome [8] | outcome [10] | outcome [11] | outcome [12] | outcome [13] | outcome [14] | outcome [15] | Potency [16] | outcome [20]

C=CC/C=C/C
inactive: outcome [1] | outcome [2] | outcome [3] | Potency [19] | outcome [17] | outcome [4] | outcome [5] | outcome [6] | outcome [8] | outcome [9] | outcome [10] | outcome [11] | outcome [12] | outcome [13] | outcome [14] | outcome [15] | Potency [16] | outcome [20]

COC(=O)c1cccc(Cl)c1
inactive: outcome [1] | outcome [2] | outcome [3] | outcome [17] | Potency [18] | outcome [5] | outcome [6] | outcome [7] | outcome [8] | outcome [9] | outcome [10] | outcome [11] | outcome [12] | outcome [13] | outcome [14] | outcome [15]

CN(C)CC/C=C1/c2ccccc2COc2ccc(CC(=O)O)cc21
inactive: outcome [1] | outcome [2] | outcome [3] | Potency [19] | outcome [5] | outcome [6] | outcome [7] | outcome [8] | outcome [9] | outcome [10] | outcome [11] | outcome [12] | outcome [13] | outcome [14] | outcome [15] | Potency [16] | outcome [20]

O=C(O)[C@H](O)c1ccccc1
inactive: outcome [1] | outcome [2] | outcome [3] | outcome [17] | Potency [18] | outcome [4] | outcome [5] | outcome [6] | outcome [8] | outcome [9] | outcome [10] | outcome [11] | outcome [12] | outcome [13] | outcome [14] | outcome [15]

N[C@@H](CSCCCO)C(=O)O
inactive: outcome [1] | outcome [2] | outcome [3] | outcome [17] | Potency [18] | outcome [4] | outcome [5] | outcome [6] | outcome [8] | outcome [9] | outcome [10] | outcome [11] | outcome [12] | outcome [13] | outcome [14] | outcome [15] | outcome [20]

CCO
inactive: outcome [1] | outcome [2] | outcome [3] | Potency [19] | outcome [17] | outcome [5] | outcome [6] | outcome [7] | outcome [8] | outcome [9] | outcome [10] | outcome [11] | outcome [12] | outcome [13] | outcome [14] | outcome [15] | Potency [16]

CC(=O)OC1CCCCC1C(C)(C)C (stereo not drawn)
inactive: outcome [1] | outcome [2] | outcome [3] | outcome [17] | Potency [18] | outcome [4] | outcome [5] | outcome [6] | outcome [7] | outcome [8] | outcome [9] | outcome [10] | outcome [11] | outcome [12] | outcome [13] | outcome [14] | outcome [15] | Potency [16]

CC1(C)Oc2ccc(C#N)cc2[C@@H](N2CCCC2=O)[C@@H]1O
inactive: outcome [1] | outcome [2] | outcome [3] | outcome [17] | Potency [18] | outcome [4] | outcome [5] | outcome [6] | outcome [7] | outcome [8] | outcome [9] | outcome [10] | outcome [11] | outcome [12] | outcome [13] | outcome [14] | outcome [15] | Potency [16] | outcome [20]

CCCCCCCCCCCCCCC(=O)NC(CO)CCCCCCCCCCCCCC (stereo not drawn)
inactive: outcome [1] | outcome [2] | outcome [3] | Potency [19] | outcome [17] | outcome [5] | outcome [6] | outcome [7] | outcome [8] | outcome [10] | outcome [11] | outcome [12] | outcome [13] | outcome [14] | outcome [15] | Potency [16]

CCn1cc(C(=O)O)c(=O)c2cnc(N3CCCC3)nc21
inactive: outcome [1] | outcome [2] | Potency [19] | outcome [17] | Potency [18] | fluorescence, relative to Rose Bengal [4] -0.176% [at 18.6 µM] | fluorescence, % of fluorescein control [5] -0.162% [at 18.6 µM] | fluorescence, % of triamterene [6] 0.0274% [at 18.6 µM] | fluorescence, % of fluorescein [8] 0.0361% [at 18.6 µM] | fluorescence, % of fluorescent control [9] 0.169% [at 18.6 µM] | activity change [10] -0.0351% [at 18.6 µM] | fluorescence, % of fluorescent control [11] -0.162% [at 18.6 µM] | fluorescence, % of Rose Bengal [12] 0.682% [at 18.6 µM] | fluorescence, % of fluorescent control [13] 0.141% [at 18.6 µM] | fluorescence, % of fluorescein control [14] -0.0006% [at 18.6 µM] | fluorescence, % of fluorescent control [15] 2.47% [at 18.6 µM] | Potency [16] | outcome [20]

NCC1(Cc2noc(=O)[nH]2)CCCCC1
inactive: outcome [1] | outcome [2] | Potency [19] | outcome [17] | outcome [4] | outcome [5] | outcome [6] | outcome [7] | outcome [8] | outcome [10] | outcome [11] | outcome [12] | outcome [13] | outcome [14] | outcome [15]

C=CC(=O)OCC1CCCO1 (stereo not drawn)
inactive: outcome [1] | outcome [2] | Potency [19] | outcome [17] | outcome [4] | outcome [5] | outcome [6] | outcome [8] | outcome [9] | outcome [10] | outcome [11] | outcome [12] | outcome [13] | outcome [14] | outcome [15]

— PubChem BioAssay (Tox21)
